Rows were chosen to be rich in hits. Some 3.1% of all compounds tested hit in one or more screens of this group.
Vif-APOBEC3G blk: qHTS for Inhibitors of Vif-A3G Interactions: qHTS; Potency, µM (titrated, usually from 46.1 µM), for inactives: at the highest dose activity, negative = active, usual class: inhibitors; 410,000 compounds, 0.076% hits; HeLa A3G-eYFP + Vif (tagged APOBEC3G with the HIV-1 protein that degrades it), YFP fluorescence, overnight; DNA dC->dU-editing enzyme APOBEC-3G (Homo sapiens), Q9HC16; also: potency is read from the fitted curve at half-maximal effect; % is scaled to controls: 0 for no effect and ±100 for the full control effect; nearly all actives have a fitted effect of over 60% in size
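Read-out is eYFP fluorescence (Ex 488/Em 500-530) from Vif-expressing HeLa A3G-eYFP cells; more signal means A3G escaped Vif-mediated degradation. Cells plated overnight, compound pinned in, incubated overnight at 37 deg C.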
TSHR antag: Antagonists of the Thyroid Stimulating Hormone Receptor: HTS campaign | activity change, negative = inhibition, % at 11.5 µM | TSHR-expressing cells, TSH-stimulated cAMP HTRF, 2 h; hits give low values | Thyrotropin receptor (Homo sapiens), P16473 | 330,000 compounds, 0.2% hits;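 active = activity change below a set negative limit, meaning inhibition stronger than a set level, cut at about -70% in these data; inconclusive = activity change between two set negative limits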; also: % is scaled to controls: 0 for no effect and ±100 for the full control effect
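Read-out is FRET at 665 nm (cryptate excitation 337 nm) from a cryptate-tagged anti-cAMP antibody, competed by cell cAMP against cAMP-d2. Compounds are tested on freshly harvested TSHR cells challenged with 4nM TSH (EC80) for 2 hours at 37 deg C.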
PLK1 PBD inh: qHTS for Inhibitors of PLK1-PDB (polo-like kinase 1 - polo-box domain): Primary Screen | Plk1 PBD binding of FITC phosphopeptide, fluorescence polarization | 360,000 compounds, 2.8% hits | Serine/threonine-protein kinase PLK1 (Homo sapiens), P53350 | Potency, µM, for the others: max response, negative = inhibition, most hits filed as inhibitors; also: potency is read from the fitted curve at half-maximal effect; series mostly up to about 57 µM; % is scaled to controls: 0 for no effect and ±100 for the full control effect; nearly all actives have a fitted effect of over 65% in size
VDR inh: Inhibitors of the vitamin D receptor (VDR): qHTS | Potency, µM, for the others: max response, negative = inhibition, actives largely listed as inhibitors | AID 504847, 2011 | VDR-SRC2-3 peptide fluorescence polarization, 2 h | 400,000 compounds, 0.93% hits; also: potency is read from the fitted curve at half-maximal effect; % is scaled to controls: 0 for no effect and ±100 for the full control effect
Target sequence (P11473 whole entry, looked up): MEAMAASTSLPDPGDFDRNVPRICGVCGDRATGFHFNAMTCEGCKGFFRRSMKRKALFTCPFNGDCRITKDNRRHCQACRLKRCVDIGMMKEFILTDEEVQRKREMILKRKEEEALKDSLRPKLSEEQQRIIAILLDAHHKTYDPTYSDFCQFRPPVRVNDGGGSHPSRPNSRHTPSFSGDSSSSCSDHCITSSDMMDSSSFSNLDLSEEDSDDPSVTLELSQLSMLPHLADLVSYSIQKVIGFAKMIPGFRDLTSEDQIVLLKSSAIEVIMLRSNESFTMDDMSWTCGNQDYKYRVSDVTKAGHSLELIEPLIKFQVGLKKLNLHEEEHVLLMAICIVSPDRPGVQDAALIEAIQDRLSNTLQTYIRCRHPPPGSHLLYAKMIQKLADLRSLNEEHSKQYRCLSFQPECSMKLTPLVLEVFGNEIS
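Two reagent solutions held at 4 deg C in the dark were dispensed, compounds pinned at 23 nl, and the mixture incubated 2 h at room temperature. Read-out: fluorescence polarization of VDR–SRC2-3 peptide binding.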
Vif-A3F inh: qHTS for Inhibitors of Vif-A3F Interactions: qHTS; HeLa A3F-eYFP + Vif (tagged APOBEC3F with the HIV-1 protein that degrades it), YFP fluorescence increase; Potency, µM (highest dose often 46.1 µM), for the others: at the top dose activity, negative = active; 390,000 compounds, 0.2% hits; AID 602313, 2012; also: potency is read from the fitted curve at half-maximal effect; % of control where 0% means no effect; nearly all actives have a fitted effect of over 65% in size
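HeLa cells stably expressing A3F-eYFP plus Vif, plated and incubated overnight at 37 deg C, then exposed to compounds overnight at 37 deg C. Blocked degradation read as raised yellow fluorescence (Ex 488/Em 500-530).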
The depositor's hits bear a star; ? = inconclusive; . = not tested or not shown. Unless noted, calls follow the shape of the dose curve; as a rule, active = well fitted curve in the direction sought with a large enough effect; inconclusive = small, poorly fitted or top-dose-only effect, or another doubt; inactive = no such curve, though single readings can be large; an effect the other way counts as inactive or inconclusive.

SMILES	Vif-APOBEC3G blk	TSHR antag	PLK1 PBD inh	VDR inh	Vif-A3F inh
CCOC(=O)C1=CC[C@@H](c2ccccc2)N(S(=O)(=O)c2ccc(C)cc2)[C@@H]1C#N	.	.	15µM*	.	.
COc1ccc(NC(=O)C(Cl)=C(Cl)Cl)cn1	?	-6	1%	-20%	-13%
COc1ccc(Cl)cc1NC(=O)CN(C1CCCCC1)S(C)(=O)=O	-2%	-3	30µM*	3%	2%
CCN(CCCNC(=O)CSc1cc(=O)n(C)c2ccccc12)c1ccccc1	-3%	.	.	-5%	1%
C=C1C(=O)OC2C=C(C)CCC=C(C)CCC12 (stereo not given)	.	.	.	40µM*	.
CC(C(=O)NC1CCCC1)N1CCN(Cc2ccccc2)CC1 (stereo not given)	1%	-24	-15%	7%	3%
COc1ccccc1N(C)S(=O)(=O)c1ccc(C(=O)N(C)Cc2cccc(OC)c2OC)cc1	2%	.	0%	.	1%
CCOc1cc(S(=O)(=O)N(CC)CC)ccc1F	2%	-4	-11%	-10%	1%
O=C(O)c1c(Cl)c(Cl)c(Cl)c(Cl)c1-c1c2cc(I)c(=O)c(I)c-2oc2c(I)c(O)c(I)cc12	.	.	.	5.6µM*	.
O=C(NCCCN1CCCC1=O)c1ccc2c(=O)n(Cc3ccco3)c(=S)[nH]c2c1	2%	-1	4.7µM*	-4%	-8%
COc1ccc(C2C=C(C34CC5CC(CC(C5)C3)C4)NC(=S)N2)cc1 (stereo not given)	6%	-18	12µM*	?	2%
O=c1cc(CO)oc(C(Nc2ccccn2)c2ccc(F)cc2)c1O (stereo not given)	0%	-5	15µM*	28µM*	-4%
N#CCCCN1C(=O)C(=C(C#N)C#N)c2ccccc21	-12%	-8	5.3µM*	?	0%
Nc1cnccn1	1%	.	.	.	.
Cc1cc(C)c(C)c(S(=O)(=O)ON2C(=O)c3ccccc3C2=O)c1C	-19%	1	6.7µM*	22µM*	-12%
C/C(CC(=O)Nc1ccc(N(C)C)cc1)=N\NC(=O)c1ccc([N+](=O)[O-])cc1Cl	-10%	-8	21µM*	79µM*	6%
Cc1csc(C)[n+]1CCC1CCCCC1	4%	.	.	.	.
O=C(O)C1C2C=CC(C2)C1C(=O)NCc1ccc(Cl)c(Cl)c1 (stereo not given)	-4%	-4	-6%	-1%	2%
CSCC[C@H](NC(=O)[C@H](CC(C)C)N(C)C(=O)[C@@H]1CCCN1C(=O)[C@H](Cc1ccccc1)NC(=O)[C@H](Cc1ccccc1)NC(=O)CCC(C)N)C(=O)O (stereo not given in full)	.	.	.	-11%	.
Cc1ccccc1NC(=O)N1CCN(S(=O)(=O)c2ccccc2)CC1	-2%	0	17µM*	-20%	1%
COc1cc2c(cc1OC)/C(=C/C(=O)c1ccc([N+](=O)[O-])c(C)c1)NCC2	-1%	0	19µM*	?	-1%
COc1ccc(-n2cc(C(=O)NCc3ccccc3Cl)c3ccccc3c2=O)cc1	7%	.	.	3%	7%
Cc1cc(Br)cn2c(Cc3ccsc3)c(-c3ccco3)nc12	?	.	24µM*	.	.
Cc1nnc(N2CCc3ccccc3C2)[nH]c1=O	-3%	11	30µM*	-17%	-3%
COc1ccc(-c2cc(C(F)(F)F)n3ncc(C(=O)NCC4CCCO4)c3n2)cc1 (stereo not given)	-1%	-7	7.5µM*	-10%	-19%
SMILES	Vif-APOBEC3G blk	TSHR antag	PLK1 PBD inh	VDR inh	Vif-A3F inh
NS(=O)(=O)c1ccc(NC(=S)NC2CCCCC2)cc1	2%	12	11µM*	?	0%
CCN(CC)S(=O)(=O)c1cccc(-n2c(O)c(C=Nc3ccccc3C(=O)O)c3ccccc3c2=O)c1	-10%	-25	24µM*	-13%	3%
Cc1cc(C)cc(NC(=O)CSc2nc3sc4c(c3c(=O)[nH]2)CCCC4)c1	4%	.	.	6%	-21%
Cc1cc(C)n(-c2nc3ccccc3c(=O)n2OCCOc2ccccc2)n1	0%	3	3.4µM*	-13%	1%
CC(=O)Nc1ccc(-c2nnc(SCc3ccccc3)n2C)cc1	-2%	.	.	.	.
COc1ccc(/C(=C/Nc2cccc(Br)c2)C(C)=O)cc1OC	2%	-1	27µM*	4%	0%
Cn1cc(C(C[N+](=O)[O-])c2ccccc2)c2ccccc21 (stereo not given)	?	21	6%	-3%	0%
COc1cc(NC(=O)O[C@@H]2C(=O)c3cc(Br)ccc3O[C@H]2c2ccc3c(c2)OCO3)cc(OC)c1OC	.	.	.	-11%	.
CSC1=NC(=O)/C(=C\c2cccc3ccccc23)S1	-13%	-23	-27%	79µM*	4%
CC(C)(C)n1ncc2c(=O)n(Cc3ccc(F)cc3F)cnc21	-3%	.	.	.	.
CCOc1ccc(S(=O)(=O)N(C)C2CCCCC2)cc1	-8%	-9	3%	2%	0%
O=c1cc(-c2ccccc2F)[nH]c2cc3c(cc12)OCO3	.	-23	.	4%	.
O=C(NCc1cccc(C(F)(F)F)c1)c1cccc2c1C(=O)c1ccc(N3CCC(Cc4ccccc4)CC3)cc1S2(=O)=O	?	23	-29%	-7%	22µM*
Cc1ccc(-c2cc(-c3ccccc3)[nH]c(=S)c2C#N)cc1	-5%	-8	?	-6%	0%
CC(=O)c1ccc(-n2nncc2C(C)(C)C)cc1	0%	5	-5%	2%	0%
COc1cccc(Cn2c(=O)n(Cc3ccccc3)c(=O)c3c2c2cc(OC)ccc2n3C)c1	-1%	.	.	10%	0%
CNc1ccc(Br)cc(C(=O)/C=C/c2ccc3c(c2)OCO3)c1=O	?	2	19µM*	79µM*	?
CCOC(=O)c1c(C)n(-c2ccccc2)c2ccc(OC(=O)c3ccccc3NC(=O)C(C)(C)C)cc12	-9%	.	.	-5%	0%
Cc1ccc(S(=O)(=O)N2CCOCC2)cc1NC(=O)CSc1nc(N)cc(N)n1	2%	25	-6%	-11%	-14%
Cc1[nH]c(=S)c(C#N)c(C)c1C(=O)Nc1ccccc1	-1%	-5	?	-11%	1%
COc1ccc(-c2ccc(OC)c(C3C4C=CCCC4(C)C(=O)N3Cc3ccccc3)c2)cc1OC (stereo not given)	0%	.	.	-7%	.
N#Cc1cccc(NC(=O)CSc2ccc3c4c(cccc24)C(=O)c2ccccc2-3)c1	2.8µM*	15	?	3%	11µM*
NS(=O)(=O)c1ccc(NC(=S)NCc2ccccc2)cc1	2%	0	12µM*	?	-5%
COc1cc(/C=C2\SC(=S)NC2=O)ccc1OS(=O)(=O)c1ccccc1	.	-74*	.	.	.
CCNc1ncc2nc(-c3cccs3)c(=O)n(Cc3cccs3)c2n1	.	.	.	-8%	.
Cc1ccc(S(=O)(=O)Oc2ccc(/C=C3/C(=N)N4C(=NC3=O)SN=C4S(C)(=O)=O)cc2)cc1	-4%	-7	21µM*	?	5%
